{"source": "the supplement of paper PMC11001985", "note": "Values without a mark were called inactive."}
{"biological_target": "ACLY (lysine site: K991) (UniProt P53396)", "sequence (P53396 whole entry)": "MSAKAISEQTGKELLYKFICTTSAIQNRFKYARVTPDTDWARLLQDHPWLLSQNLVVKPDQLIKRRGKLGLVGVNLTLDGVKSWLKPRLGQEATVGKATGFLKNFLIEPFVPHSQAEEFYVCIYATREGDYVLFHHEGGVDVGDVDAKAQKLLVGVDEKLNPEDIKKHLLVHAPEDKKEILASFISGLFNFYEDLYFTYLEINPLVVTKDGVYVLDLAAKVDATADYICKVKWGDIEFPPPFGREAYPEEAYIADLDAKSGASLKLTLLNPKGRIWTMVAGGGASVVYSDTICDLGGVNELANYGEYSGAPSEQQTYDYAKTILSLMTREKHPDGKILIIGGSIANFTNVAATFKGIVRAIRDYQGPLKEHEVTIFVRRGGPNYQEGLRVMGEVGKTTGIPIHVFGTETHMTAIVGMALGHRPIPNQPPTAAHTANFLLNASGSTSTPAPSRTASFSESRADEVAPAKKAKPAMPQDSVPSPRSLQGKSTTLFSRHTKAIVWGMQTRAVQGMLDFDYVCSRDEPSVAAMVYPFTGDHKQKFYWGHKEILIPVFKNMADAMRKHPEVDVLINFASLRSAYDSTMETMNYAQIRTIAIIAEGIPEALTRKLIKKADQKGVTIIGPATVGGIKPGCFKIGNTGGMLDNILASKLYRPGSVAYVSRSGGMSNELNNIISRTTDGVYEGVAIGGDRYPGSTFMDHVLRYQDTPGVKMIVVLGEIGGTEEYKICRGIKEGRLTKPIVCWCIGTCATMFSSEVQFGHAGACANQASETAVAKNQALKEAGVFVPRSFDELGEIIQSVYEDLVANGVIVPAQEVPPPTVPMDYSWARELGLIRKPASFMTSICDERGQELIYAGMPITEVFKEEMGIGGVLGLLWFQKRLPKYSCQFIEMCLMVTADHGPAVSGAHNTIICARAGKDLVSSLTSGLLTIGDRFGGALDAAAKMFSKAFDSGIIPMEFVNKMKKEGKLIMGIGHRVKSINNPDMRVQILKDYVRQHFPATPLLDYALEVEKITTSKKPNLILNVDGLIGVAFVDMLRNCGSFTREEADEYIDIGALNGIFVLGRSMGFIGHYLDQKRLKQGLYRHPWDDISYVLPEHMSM", "assay": "lysine labeling ratio R10:1 (500 µM / 50 µM probe), SILAC-ABPP in living cells; higher = lower intrinsic lysine reactivity toward the probe, active = 2 or less", "conditions": "HeLa; probe concentrations 500 vs 50 µM", "procedure": "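Living HeLa cells (SILAC light/heavy) in PBS at room temperature were labeled with 50 µM versus 500 µM of the lysine-reactive, reductant-cleavable probe OPA-S-S-alkyne (SILAC labeling time not stated). Probe-modified peptides were CuAAC-biotinylated, captured on neutravidin and eluted with DTT/IAA, then quantified by LC-MS/MS. R = median peptide ratio per lysine (500/50 µM), combined over 3 forward and 3 reverse SILAC replicates. Ratios are capped at 20; R < 2 = hyper-reactive.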"}
{"smiles": "C#CCNC(=O)CCSSCCC(=O)NCCc1ccc(C=O)c(C=O)c1", "lysine labeling ratio R10:1": 2.27}
